Measured values from PubChem BioAssay (NCI).
About 83,000 compounds went through this panel and 20% of them were active in at least one assay; those are over-represented in the sample as a whole.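 48-hour exposure, single concentration, 96-well plates; percent growth endpoint where 0 means no net growth. Active: below 10.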 Active and inactive are the calls of the source.

What was measured:
Assay in all cases: NCI-60 one-dose screen, 48 h (100 = growth as untreated, 0 = no growth, -100 = all killed)
Conditions in all cases: 10 µM unless noted
[1] = test system: T-47D breast
[2] = test system: BT-549 breast
[3] = test system: MDA-MB-435 melanoma
[4] = test system: SW-620 colon
[5] = test system: MCF7 breast
[6] = test system: HCT-116 colon
[7] = test system: HCC-2998 colon
[8] = test system: KM12 colon

Measured: growth

O=C(Oc1cccnc1)c1ccsc1Nc1ccnc(C(F)(F)F)c1
active: [6] 9.98%
inactive: [1] 72.7% | [2] 45% | [3] 82.6% | [4] 21% | [5] 58.2% | [7] 114% | [8] 41%

COc1ccc(-n2nc(C)c3c(Nc4ccc(NC(=O)Nc5cc(C(F)(F)F)ccc5F)cc4)ncnc32)cc1
inactive: [1] 11.8% | [2] 65.4% | [3] 53% | [4] 46% | [5] 34.2% | [6] 22% | [7] 21.2% | [8] 16.5%

COc1cc(CNc2oc(-c3ccccc3)c(-c3ccccc3)c2C#N)cc(CN2CCN(C)CC2)c1O
inactive: [1] 74% | [2] 76.4% | [3] 40.5% | [4] 31.8% | [5] 14.9% | [6] 36.7% | [7] 37.4% | [8] 66.7%

O=C1c2ccccc2OC=C(c2ccccc2)N1CCCCNc1ccc(S(=O)(=O)Nc2ncccn2)cc1
inactive: [1] 88.8% | [2] 100% | [3] 105% | [4] 99.3% | [5] 93.7% | [6] 96.1% | [7] 111% | [8] 97.5%

OCCNc1nccc(N2CCN(c3ccnc4cc(Cl)ccc34)CC2)n1
inactive: [1] 69% | [2] 68.3% | [4] 44.4% | [5] 34.2% | [6] 47.1% | [7] 86.4% | [8] 60.8%
active: [3] 7.31%

CC1=C[C@H]2c3c(c(O)c(O)c4oc5ccccc5c(=O)c34)[C@H](c3cc(O)c(O)c4oc5ccccc5c(=O)c34)[C@H]2C(C)(C)C1
active: [1] 9.72% | [2] -15.3% | [3] -36% | [5] 9.6% | [6] -84.8% | [8] -1.27%
inactive: [4] 11.9% | [7] 11.6%

Nc1n[nH]c2ccc([C@@H]3Nc4cc5c(cc4[C@H]4C6CCC(C6)[C@@H]34)C(=O)NC5)cc12 (some centres not stated)
active: [2] -0.949% | [3] -21.5% | [6] 6.53% | [8] 8.14%
inactive: [1] 76.9% | [4] 18.5% | [5] 17.2% | [7] 17.1%

CCN(CC)CCCCNc1c2ccc(Cl)cc2nc2ccc(OC)cc12
active: [1] -16.9% | [2] -29.5% | [3] -89.2% | [4] -24.8% | [5] -30% | [6] -39.5% | [7] -78.6% | [8] -6.4%

CON1C(=O)CC[C@]2(C)[C@H]3CC[C@@H]4C([C@@]5(C)CCC(=O)O5)CC[C@@]4(C)[C@]3(C)CC[C@H]2C1(C)C (some centres not stated)
inactive: [1] 90.7% | [2] 103% | [3] 101% | [4] 103% | [5] 94.8% | [6] 91.4% | [7] 108% | [8] 101%

O=C(/C=C/c1ccc(C(F)(F)F)cc1)Nc1ccc(C=C2c3ccccc3C(=O)c3ccccc32)cc1
active: [3] 6.92%
inactive: [1] 50.3% | [2] 57.6% | [4] 65.3% | [5] 46.5% | [6] 38.3% | [7] 78.3% | [8] 25.9%

O=C(Cn1cccc(Nc2ccccc2)c1=O)Nc1ccccc1
inactive: [1] 93.9% | [2] 106% | [3] 97.3% | [4] 102% | [5] 96.1% | [6] 98.6% | [7] 109% | [8] 110%

Cn1cccc1-c1nc2c3c(ccc2[nH]1)C(=O)c1ccccc1C3=O
inactive: [2] 71.7% | [3] 105% | [4] 105% | [5] 11.6% | [6] 83.7% | [7] 86.3% | [8] 73.6%
active: [1] -18.8%

O=C(C(=O)c1ccc2c(c1)OCO2)c1ccc2c(c1)OCO2
inactive: [1] 113% | [2] 101% | [3] 114% | [4] 90.6% | [5] 102% | [6] 101% | [7] 114% | [8] 98.1%

COc1cc(/C=C/c2cc(/C=C/c3ccc(O)c(OC)c3)n(-c3c(C)cccc3C)c(=O)n2)ccc1O
inactive: [7] 24.1% | [8] 11.6%
active: [1] -4.26% | [2] -18.1% | [3] 2.28% | [4] 7.79% | [5] 1.69% | [6] 8.26%

Cc1cc(N2CCSCC2)nc(NC2CCCC(Nc3ccnc4cc(Cl)ccc34)C2)n1 (configuration not stated)
active: [1] -37.2% | [2] -60.2% | [3] -88.5% | [4] -60.8% | [5] -36.3% | [6] -65.6% | [7] -58.3% | [8] 8.04%

CN(CCCCCl)P(=O)(OCc1ccc([N+](=O)[O-])o1)C(F)(F)c1ccc(CC(=O)NC[C@@H](O)/C=C\[C@@H](O)[C@H](CO)Cc2ccccc2)cc1 (some centres not stated)
inactive: [1] 75.5% | [2] 90.7% | [3] 65.4% | [4] 87.7% | [5] 59.9% | [6] 93.3% | [7] 105% | [8] 85.5%

O=C1c2cc3c(cc2-c2c1c1ccc(F)cc1c(=O)n2C[C@H](O)[C@H](O)[C@H](O)CO)OCO3
active: [1] -14.8% | [2] -11.3% | [3] -75.6% | [4] 1.12% | [5] 0.35% | [6] 9.02% | [7] -50.2% | [8] 3.9%

CC(C)(C)c1cc(C(C)(C)C)cc(S(=O)(=O)Nc2cc3ccccc3cc2C(=O)NCCN)c1
inactive: [2] 101% | [6] 11.9%
active: [1] 5.06% | [3] 0.859% | [4] -78% | [5] -10.6% | [7] -38.6% | [8] -33.4%

COc1ccc(C2CC(c3ccc(Cl)cc3)=NN2/C=C2\SC(=S)N(NC(=O)Cc3ccccc3Nc3c(Cl)cccc3Cl)C2=O)cc1 (configuration not stated)
inactive: [1] 49.5% | [2] 79% | [3] 89.3% | [4] 90% | [5] 74.1% | [6] 56.3% | [7] 90.4% | [8] 85.4%

O=c1nc2oc3ccc4ccccc4c3cc-2s1
inactive: [1] 12.6% | [2] 49% | [4] 20.8% | [5] 19.3% | [6] 21.1% | [7] 51.4% | [8] 19.5%
active: [3] -58.5%

CCN(CC)S(=O)(=O)c1ccc(OC)c(NC(=O)c2[nH]c(C)c3c2CCCCC3=O)c1
inactive: [1] 16.6% | [2] 59.8% | [3] 31.3% | [4] 67% | [5] 19% | [6] 33.7% | [7] 42.3% | [8] 47.9%

O=C1c2ccccc2C(=O)c2c(N=Nc3[nH]c(=S)[nH]c3O)cccc21
active: [3] -67.7%
inactive: [1] 21.8% | [2] 34.3% | [4] 18% | [5] 18.7% | [6] 20.1% | [7] 29.9% | [8] 17%

O=C(COc1ccc(-c2nc3cc(Cl)c(Cl)cc3[nH]2)cc1)N=Nc1c(O)[nH]c2ccccc12
inactive: [2] 64.7% | [3] 25.6% | [6] 16.2%
active: [1] -37.9% | [4] -32.3% | [5] -49.7% | [7] -3.87% | [8] -38.8%

O=Nc1c(O)c(Cl)cc2ccccc12
inactive: [2] 83.7% | [3] 91.8% | [4] 46.2% | [5] 49.6% | [6] 31.5% | [7] 115% | [8] 79.5%
active: [1] -4.57%

Cn1cc(C(=O)c2nc(-c3c[nH]c4ccc(F)cc34)no2)c2cc(F)ccc21
inactive: [1] 92.1% | [2] 92.5% | [3] 64% | [4] 87.9% | [5] 58.1% | [6] 99.8% | [7] 97.4% | [8] 79.2%

Clc1ccc2c(NCCCCNc3nc(N4CCOCC4)nc4ccccc34)ccnc2c1
inactive: [2] 107% | [3] 14.1% | [4] 14.9% | [5] 33.3% | [7] 58.3% | [8] 33.4%
active: [1] 8.21% | [6] -7.74%

CN(C)c1ccc(NC(=O)c2ccc(/C=C/C(=O)c3ncc[nH]3)cc2)cc1
inactive: [1] 46.6% | [2] 63.1% | [3] 51.7% | [4] 21.1% | [5] 12.1% | [6] 46.4% | [7] 87.9% | [8] 10.2%

Oc1cccc(-c2nc(N3CCOCC3)c3c4c(sc3n2)CCCC4)c1
inactive: [2] 45.4% | [3] 59.7% | [4] 63.3% | [5] 42% | [6] 66.5% | [7] 81.9% | [8] 62.6%
active: [1] 9.18%

O=S(=O)(Nc1ccc(I)cc1F)c1ccc(-c2cnc(C3CC3)o2)cc1
inactive: [1] 52% | [2] 45.7% | [4] 27.2% | [5] 27.9% | [6] 40.8% | [7] 76.9% | [8] 52.9%
active: [3] 2.11%
